The values below come from PubChem BioAssay (NCATS).

Records with an inconclusive call do not appear. The source made the active and inactive calls. Unless noted, the call rests on the fitted dose curve; in most records, active means well fitted curve in the direction sought with a large enough effect; inconclusive means small, poorly fitted or top-dose-only effect, or another doubt; inactive means no such curve, though single readings can be large; an effect the other way counts as inactive or inconclusive.

Experiment [1] can be described thus: qHTS Assay for Identification of Small Molecule Agonists for Thrombopoietin (TPO) Signaling Pathway (AID 917). The essentials: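 Activators of TPO signaling were sought in murine Ba/F3 cells transfected with the human receptor, using a luciferase gene driven by the Glycoprotein IIb promoter; 24-hr compound exposure at 37 C alongside 26 pM TPO, in IL-3-free medium.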
Background: Quantitative high-throughput screening tests each substance at several concentrations.

Experiment [2] has as its target Pyruvate kinase (Leishmania mexicana) (UniProt Q27686). Briefly: qHTS Validation Assay for Inhibitors of Leishmania Mexicana Pyruvate Kinase (AID 945). The essentials: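 Pyruvate kinase activity of E451W LmPYK (0.2 nM) was followed as ATP output after 1 h at room temperature with 0.5 mM PEP and 0.1 mM ADP, detected by PKLight luminescence.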
Experiment [3] deals with Pyruvate kinase PKM (Homo sapiens) (UniProt P14618). Briefly: qHTS Assay for Activators of Human Muscle Pyruvate Kinase (AID 954; active means well fitted curve in the direction sought with a large enough effect, not every such curve was filed as active). A digest of the protocol: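 Luminescence from a luciferase ATP-detection/stop reagent reported PKM2 activity. Reactions contained 0.1 nM purified human enzyme, 0.5 mM PEP, 0.1 mM ADP and 7 mM MgCl2 at pH 7.2, run 1 h at RT.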
Sequence of Pyruvate kinase PKM (Homo sapiens) (P14618 whole entry, looked up): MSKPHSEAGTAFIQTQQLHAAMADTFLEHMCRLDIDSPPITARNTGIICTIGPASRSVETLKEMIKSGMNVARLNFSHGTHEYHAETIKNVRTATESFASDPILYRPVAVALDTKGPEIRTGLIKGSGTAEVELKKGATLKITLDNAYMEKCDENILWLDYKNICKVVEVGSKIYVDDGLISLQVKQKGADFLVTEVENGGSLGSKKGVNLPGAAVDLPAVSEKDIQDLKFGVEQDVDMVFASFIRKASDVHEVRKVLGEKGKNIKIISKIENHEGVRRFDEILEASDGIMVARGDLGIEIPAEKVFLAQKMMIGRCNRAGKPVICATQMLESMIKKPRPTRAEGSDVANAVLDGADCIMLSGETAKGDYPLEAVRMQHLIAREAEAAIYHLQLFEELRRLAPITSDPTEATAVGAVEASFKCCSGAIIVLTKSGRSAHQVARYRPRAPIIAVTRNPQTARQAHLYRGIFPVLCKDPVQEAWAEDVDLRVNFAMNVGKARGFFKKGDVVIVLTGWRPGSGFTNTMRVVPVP
In experiment [4] the target is Alpha-galactosidase (Coffea arabica) (UniProt Q42656). As to the kind of experiment: Counterscreen for Glucocerebrosidase Inhibitors: qHTS Assay for Coffee Bean alpha-Galactosidase at pH 4.5 (AID 957). Further: series mostly up to about 77 µM. A digest of the protocol:
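AC50 values derive from Hill-equation modeling of concentration-response data, normalized to no-enzyme and full-activity controls. The pH 4.5 citrate assay used 2 nM coffee bean enzyme and 80 uM fluorogenic substrate for 20 min.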

Experiment [5] is described as follows: qHTS Assay for Identification of Small Molecule Antagonists for Thrombopoietin (TPO) Signaling Pathway (AID 918). Further: potency means the concentration at half of the fitted maximal effect; nearly all actives have a fitted effect of over 60% in size. The note with it: TPO-dependent cell signaling reporter, antagonist mode. The essentials:
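First, Ba/F3 reporter cells expressing human TPO receptor were held overnight without IL-3. Next, compound and 26 pM TPO were added. After 24 hrs incubation at 37 C, luciferase luminescence under the Glycoprotein IIb promoter was recorded.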

The nature of experiment [6]: Cell Viability - LYMP2-001 (AID 921).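 Further: series mostly up to about 92 µM; cells exposed to compound for 24 h at 37 °C; nearly all actives have a fitted effect of over 70% in size.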 A digest of the protocol:
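CellTiter-Glo luminescence (intracellular ATP) after 24 hr compound exposure at 37 C, 2500 lymphoblastoid cells/well in complete medium. AC50 fitted with standard Hill equation; tetraoctylammonium bromide positive control.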

Experiment [7] in a line: MultiTox-Fluor Cytotoxicity Assay - LYMP1-001 - Dead Cells (AID 946).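 Further: cells exposed to compound for 16 h.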 The essentials: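 AC50 from Hill fit of concentration-response; data normalized to DMSO (basal) and 15 uM tetraoctylammonium bromide (100%). LYMP1-001 lymphoblastoid cells, 2500/well, 16 hr compound at 37 C; dead-cell protease fluorescence, Ex/Em 485/520.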
Experiment [8] in a line: MultiTox-Fluor Cytotoxicity Assay - LYMP1-001 - Live Cells (AID 947). Further: potency means the concentration at half of the fitted maximal effect.
The nature of experiment [9]: Cell Viability - LYMP1-002 - Assay at 16 hr (AID 948). Further: potency means the concentration at half of the fitted maximal effect. The essentials:
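LYMP1-002 human lymphoblastoid cells, 2500/well; 5 hr 37 C; cpd 16 hr 37 C; CellTiter-Glo 30 min RT; luminescence (ATP). Concentration-response, Hill-fit AC50. Pos ctrl tetraoctylammonium bromide.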

Experiment [10] can be described thus: MultiTox-Fluor Cytotoxicity Assay - LYMP1-002 - Live Cells (AID 955).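 Further: cells exposed to compound for 16 hours.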 Further: potency means the concentration at half of the fitted maximal effect. The essentials: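 Cytotoxicity in the human lymphoblastoid line LYMP1-002 is measured as loss of live-cell protease activity after 16 h treatment in complete culture medium. AC50 is derived from Hill-equation fits of qHTS concentration-response data.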
Experiment [11] is described as follows: MultiTox-Fluor Cytotoxicity Assay - LYMP1-002 - Dead Cells (AID 960).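 Further: cells exposed to compound for 16 h at 37 °C; nearly all actives have a fitted effect of over 60% in size.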 The essentials:
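Acute cytotoxicity in a human lymphoblastoid line is scored as rising dead-cell protease signal after 16 hr exposure at 37 C, measured fluorometrically (485/520).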

Experiment [12] is described as follows: MultiTox-Fluor Cytotoxicity Assay - LYMP1-003 - Dead Cells (AID 961).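 Further: cells exposed to compound for 16 h at 37 °C; nearly all actives have a fitted effect of over 70% in size.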 Further: potency means the concentration at half of the fitted maximal effect. The essentials: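 Human lymphoblastoid LYMP1-003 cells (2500/well) were treated with compounds for 16 hr at 37 C in complete medium. Dead-cell protease release was read by bis-AAF-R110 fluorescence (Ex/Em 485/520). AC50 came from Hill fits, normalized to DMSO and 15 uM tetraoctylammonium bromide.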

Experiment [13] is described as follows: MultiTox-Fluor Cytotoxicity Assay - LYMP1-003 - Live Cells (AID 962).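 Further: cells exposed to compound for 16 hours at 37 °C.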 Further: potency means the concentration at half of the fitted maximal effect. The essentials:
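Cells plated at 2500 per well and incubated 5 hr; compounds added and incubated 16 hr at 37 C; MultiTox-Fluor reagent added for 60 min at room temperature; fluorescence of liberated AFC measured at 405/510 nm.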

Experiment [14] can be described thus: Cell Viability - LYMP1-003 - Assay at 24 hr (AID 963). Further: potency means the concentration at half of the fitted maximal effect. The essentials: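 Acute toxicity in LYMP1-003 lymphoblastoid cells: 24 hr compound treatment at 37 C, ATP measured with CellTiter-Glo after 30 min at room temperature. AC50 derived by fitting the Hill equation to qHTS titrations.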
The target of experiment [15] is Pyruvate kinase PKM (Homo sapiens) (UniProt P14618). Briefly: qHTS Assay for Inhibitors of Human Muscle Pyruvate Kinase (AID 958). A digest of the protocol:
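Screening used highly purified human pyruvate kinase M2 under submaximal activity, with PEP at its Km and ADP below Km. After an hour at room temperature, ATP was read by luciferase luminescence.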

Experiment [16] concerns the target Muscarinic acetylcholine receptor M1 (Rattus norvegicus) (UniProt P08482). Briefly: qHTS Assay for Antagonists of Acetylcholine Muscarinic M1 Receptor: Kinetic Measurement of Intracellular Calcium Response (AID 943). Further: nearly all actives have a fitted effect of over 75% in size. Further: potency means the concentration at half of the fitted maximal effect. The essentials: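 Intracellular calcium flux, recorded with Fluo-4 in a kinetic plate reader, served as signal; the response to carbachol at EC80 (100 nM final) was taken as maximal over minimal fluorescence after a 10 min compound pre-incubation in rat M1-CHO cells.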

The target is the same in experiment [17]. Briefly: qHTS Assay for Antagonists of Acetylcholine Muscarinic M1 Receptor: Measurement of IP-One Response (AID 944). Further: nearly all actives have a fitted effect of over 75% in size. Further: potency means the concentration at half of the fitted maximal effect. The essentials:
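Steps: plate transfected CHO-M1 cells overnight; add test compound, 10 min; add carbachol (200 nM, EC80) in stimulation buffer with LiCl; incubate 30 min; add labelled IP1 tracer and anti-IP1 antibody in lysis buffer; read HTRF after 10 min.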

Experiment [18] is described as follows: Confirmation and Secondary Assay for Modulators of Hemoglobin Beta Chain Splicing at IVS2 705 locus (AID 930).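 Further: HeLa cells stably expressing the EGFP-705 splicing reporter; GFP fluorescence per well restored by corrected splicing of the IVS2-705 intron in EGFP; series mostly up to about 46 µM.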 The essentials:
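Assay measures total GFP intensity per well in HeLa EGFP-705 cells after 2 days with compound; mis-splicing normally truncates EGFP, so fluorescence indicates corrected splicing.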

Sequence of Pyruvate kinase (Leishmania mexicana) (Q27686 2-499 E452W): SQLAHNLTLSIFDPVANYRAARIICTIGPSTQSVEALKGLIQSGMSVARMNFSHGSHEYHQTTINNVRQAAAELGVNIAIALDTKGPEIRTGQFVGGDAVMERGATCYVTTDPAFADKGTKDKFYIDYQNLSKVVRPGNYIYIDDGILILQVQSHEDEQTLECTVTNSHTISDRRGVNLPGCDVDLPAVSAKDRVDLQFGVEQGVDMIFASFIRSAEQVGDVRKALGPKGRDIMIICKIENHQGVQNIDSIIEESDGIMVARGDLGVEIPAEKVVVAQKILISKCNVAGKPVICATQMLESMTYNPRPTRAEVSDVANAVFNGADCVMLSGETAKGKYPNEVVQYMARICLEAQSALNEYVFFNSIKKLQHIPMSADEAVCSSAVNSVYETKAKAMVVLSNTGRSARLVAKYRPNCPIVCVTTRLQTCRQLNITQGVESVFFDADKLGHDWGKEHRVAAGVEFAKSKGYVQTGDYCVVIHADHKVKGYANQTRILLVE
Sequence of Alpha-galactosidase (Coffea arabica) (Q42656 whole entry, looked up): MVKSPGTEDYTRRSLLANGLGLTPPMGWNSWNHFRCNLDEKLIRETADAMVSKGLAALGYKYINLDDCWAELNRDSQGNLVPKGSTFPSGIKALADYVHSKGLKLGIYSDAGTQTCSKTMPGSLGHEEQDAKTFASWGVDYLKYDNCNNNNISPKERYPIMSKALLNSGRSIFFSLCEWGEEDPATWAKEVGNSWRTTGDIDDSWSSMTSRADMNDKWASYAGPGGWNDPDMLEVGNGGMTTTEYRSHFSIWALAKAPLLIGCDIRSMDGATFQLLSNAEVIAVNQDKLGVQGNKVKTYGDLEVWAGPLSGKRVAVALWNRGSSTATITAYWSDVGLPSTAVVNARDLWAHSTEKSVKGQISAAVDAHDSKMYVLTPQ
Sequence of Muscarinic acetylcholine receptor M1 (Rattus norvegicus) (P08482 whole entry, looked up): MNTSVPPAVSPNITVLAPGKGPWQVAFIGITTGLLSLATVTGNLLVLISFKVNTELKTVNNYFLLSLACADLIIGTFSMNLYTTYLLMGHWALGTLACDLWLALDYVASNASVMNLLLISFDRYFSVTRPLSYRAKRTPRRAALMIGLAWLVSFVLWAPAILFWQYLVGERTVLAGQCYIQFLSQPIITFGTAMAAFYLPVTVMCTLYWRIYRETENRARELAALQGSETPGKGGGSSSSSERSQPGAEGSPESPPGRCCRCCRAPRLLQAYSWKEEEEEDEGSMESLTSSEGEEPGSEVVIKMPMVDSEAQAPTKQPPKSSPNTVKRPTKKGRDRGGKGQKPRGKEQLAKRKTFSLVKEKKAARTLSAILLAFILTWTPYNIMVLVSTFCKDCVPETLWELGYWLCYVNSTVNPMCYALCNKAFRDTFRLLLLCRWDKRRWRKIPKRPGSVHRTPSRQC

In the case of `Clc1ccc(N2C[C@H]3CC[C@@H](C2)N3)nn1`, the Potency result in [1] and in experiment [2] was “inactive” each time. For the same molecule, the outcome in experiment [3] and in experiment [4] was inactive.
For `CCCN1CCc2cc(O)cc3c2[C@H]1Cc1ccc(O)c(O)c1-3`, in experiment [5], the Potency is 10 µM (active). Moreover, in [2], the Potency entry was “inactive”. Further, the result in [3] and in experiment [4] was inactive.
On to `ClC(Cl)(Cl)Cl`, for which the Potency result in experiment [6], in experiment [7], in experiment [8], in [9], in [10] and in experiment [11] was “inactive” in each case. The Potency result in [12], in experiment [13] and in [14] was “inactive” in each case.
As for `NC(=O)COc1c(F)cc(SCCNS(=O)(=O)c2ccccc2)cc1F`, the Potency entry in experiment [1] and in [2] was “inactive” throughout. Moreover, the molecule was classed as inactive in experiment [3] and in experiment [4].
As to `C[C@H](N)CN1CCc2ccc(Br)cc21`, the Potency result in experiment [1] and in experiment [2] was “inactive” throughout. Further, the call in experiment [3] and in experiment [4] was inactive.
For `NNC(N)=O`, the Potency entry in [6], in experiment [2], in [7], in [8], in experiment [9] and in experiment [10] was “inactive” each time. For the same molecule, the Potency entry in [11], in experiment [12], in experiment [13] and in experiment [14] was “inactive” each time. Besides, the molecule was called inactive in experiment [3] and in experiment [4].
With `[O]=[Cd]`, the Potency entry in experiment [6], in experiment [7], in [8], in experiment [9], in [10] and in experiment [11] was “inactive” in each case. Also, the Potency result in experiment [12], in experiment [13] and in [14] was “inactive” in each case.
`Clc1ccccc1Cl`: the Potency result in [6], in [7], in experiment [8], in experiment [9], in [10] and in experiment [11] was “inactive” each time. The Potency entry in experiment [12], in experiment [13] and in experiment [14] was “inactive” in each case.
As for `C[N+]1(C)[C@@H]2CC[C@H]1CC(OC(=O)c1c[nH]c3ccccc13)C2` (some centres not stated), the Potency in [5] is 10 µM (active). Also, the Potency result in [2] was “inactive”. In addition, the molecule was classed as inactive in experiment [3] and in [4].
`CN1CCc2cc(O)cc3c2[C@H]1Cc1ccc(O)c(O)c1-3`: the Potency in experiment [5] was 10 µM (active). Further, the Potency result in experiment [2] and in experiment [15] was “inactive” in each case. Moreover, the outcome in [4] was inactive.
In the case of `CCCN(CCC)CCc1c[nH]c2ccc(C(N)=O)cc12`, the Potency result in experiment [1] and in experiment [2] was “inactive” in each case. Further, the molecule was classed as inactive in experiment [3] and in [4].
For the molecule `CCCCCCCCOC(=O)c1ccccc1C(=O)OCCCCCCCC`, the Potency entry in experiment [6], in [7], in experiment [8], in experiment [9], in experiment [10] and in experiment [11] was “inactive” throughout. Further, the Potency entry in experiment [12], in [13] and in experiment [14] was “inactive” throughout.
`Cc1c2ccncc2c(C)c2c1[nH]c1ccccc12`: the Potency in experiment [5] was 10 µM (active); in experiment [17] it was 25.1 µM (active). The Potency result in [16] and in [2] was “inactive” throughout. Moreover, the call in experiment [3] and in [4] was inactive.
In the case of `CC(C)(C)c1cc(C=C(C#N)C#N)cc(C(C)(C)C)c1O`, the Potency in experiment [5] is 1.58 µM (active); in experiment [17] it was 1.41 µM (active). For the same molecule, the Potency result in experiment [2] was “inactive”. For the same molecule, the outcome in [3] and in experiment [4] was inactive.
With `C=CCN=C=S`, the Potency entry in [6], in experiment [7], in [8], in experiment [9], in experiment [10] and in experiment [11] was “inactive” throughout. Further, the Potency result in experiment [12], in [13] and in experiment [14] was “inactive” each time.
With `CN1CCc2cccc(Cl)c2CC1`, the Potency entry in [1] and in experiment [2] was “inactive” throughout. Further, the molecule was called inactive in [3] and in experiment [4].
As for `CN(N=O)c1ccc(O)c(O)c1`, the Potency entry in [1], in experiment [17], in experiment [2] and in [15] was “inactive” throughout. In addition, the molecule was called inactive in experiment [4].
Turning to `C[N+]1(C)CCN(c2ccccc2)CC1`, the Potency entry in experiment [1] and in experiment [2] was “inactive” each time. Also, the outcome in experiment [3] and in [4] was inactive.
Turning to `c1ccc2c(c1)[I+]c1ccccc1-2`, the Potency in experiment [5] was 0.0398 µM (active). The Potency result in [17] and in experiment [2] was “inactive” throughout. The result in experiment [3] and in [4] was inactive.
Regarding `COC1=CC(=O)O[C@@H](/C=C/c2ccccc2)C1`, the Potency result in [6], in experiment [7], in [8], in experiment [9], in [10] and in [11] was “inactive” throughout. Further, the Potency result in [12], in experiment [13] and in experiment [14] was “inactive” throughout.
With `ClC1C(Cl)C(Cl)C(Cl)C(Cl)C1Cl` (configuration not stated), the molecule was called inactive in experiment [18].
In the case of `CCCCCl`, the Potency entry in [6], in [7], in [8], in experiment [9], in [10] and in [11] was “inactive” throughout. Further, the Potency result in experiment [12], in [13] and in experiment [14] was “inactive” throughout.
For `O=S1(=O)N(CCN2CC=C(c3c[nH]c4cc(F)ccc34)CC2)c2cccc3c2N1CCC3`, the Potency is 15.8 µM (active) in [16] and 14.1 µM (active) in [17]. Also, the Potency result in [2] is “inactive”. Besides, the result in [3] and in experiment [4] was inactive.
For `C[C@H]1CC[C@@H]2[C@@H](C)[C@H]3[C@H](C[C@H]4[C@@H]5CC=C6CC(O[C@@H]7O[C@H](CO)[C@H](O)[C@H](O[C@@H]8O[C@H](CO)[C@@H](O)[C@H](O)[C@H]8O)[C@H]7O[C@H]7O[C@@H](C)[C@H](O)[C@@H](O)[C@H]7O)CC[C@]6(C)[C@H]5CC[C@]34C)N2C1` (some centres not stated), the Potency result in experiment [6] and in experiment [11] was “inactive” in each case. Further, the Potency in experiment [8] was 31.6 µM (active); in [9], 31.6 µM (active); in experiment [10], 12.6 µM (active); in experiment [12], 20 µM (active); in [13], 25.1 µM (active); in [14], 20 µM (active).
For the molecule `OC1CCCCC1N1CCC(c2ccccc2)CC1` (configuration not stated), the outcome in [18] was inactive.
